In the supplement of paper PMC6607015:
Structures can show the parent of a compound that is named as a salt.

Assays:
Conditions in all cases: compound concentration in added solution (µM; 5 µl added to 20 µl cells): 10; 18 h
[1] = system: A431; test: LBPA endosome anti-LBPA integrated intensity (sum per cell), Z-score; higher = more LBPA staining
Outline: (§1)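 Per-cell integrated LBPA or filipin intensity, whole-cell or within LBPA endosomes, is expressed as Z-scores normalised in AcuityXpress. HeLa MZ or A431 cells, 3,500 per well in 20 µl, sat on 5 µl of 10 µM compound solution in duplicate 384-well imaging plates for 18 h. They were then fixed in 4% PFA, stained, imaged in four 20× fields per well and segmented using MetaXpress.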

[2] = system: HeLa MZ; test: as above
Outline: as §1

[3] = system: A431; test: whole-cell filipin (free cholesterol) integrated intensity, Z-score; higher = more cholesterol staining
Outline: as §1

[4] = system: HeLa MZ; test: as above
Outline: as §1

[5] = system: A431; test: filipin (cholesterol) integrated intensity within LBPA endosomes, Z-score; higher = more cholesterol in LBPA endosomes
Outline: as §1

[6] = system: HeLa MZ; test: as above
Outline: as §1

Oc1c(Cl)cc(Cl)c2cccnc12 [Chloroxine]
LBPA endosome anti-LBPA integrated intensity (z-score) [1]: -0.792 | LBPA endosome anti-LBPA integrated intensity (z-score) [2]: -1.58 | whole-cell filipin (z-score) [3]: -0.709 | whole-cell filipin (z-score) [4]: -1.27 | filipin (z-score) [5]: -0.75 | filipin (z-score) [6]: -0.803

Cn1c(=O)c2c(ncn2CC2OCCO2)n(C)c1=O [Doxofylline]
LBPA endosome anti-LBPA integrated intensity (z-score) [1]: -0.341 | LBPA endosome anti-LBPA integrated intensity (z-score) [2]: 0.313 | whole-cell filipin (z-score) [3]: -0.207 | whole-cell filipin (z-score) [4]: -0.159 | filipin (z-score) [5]: -0.416 | filipin (z-score) [6]: -0.528

Nc1nc(O)c2ncn(CCC(CO)CO)c2n1 [Penciclovir]
LBPA endosome anti-LBPA integrated intensity (z-score) [1]: -0.596 | LBPA endosome anti-LBPA integrated intensity (z-score) [2]: -1.08 | whole-cell filipin (z-score) [3]: -0.223 | whole-cell filipin (z-score) [4]: 0.234 | filipin (z-score) [5]: -0.512 | filipin (z-score) [6]: -0.438

CCCCc1oc2ccccc2c1C(=O)c1cc(I)c(OCCN(CC)CC)c(I)c1 [Amiodarone hydrochloride]
LBPA endosome anti-LBPA integrated intensity (z-score) [1]: 1.78 | LBPA endosome anti-LBPA integrated intensity (z-score) [2]: 0.0569 | whole-cell filipin (z-score) [3]: 0.251 | whole-cell filipin (z-score) [4]: 0.182 | filipin (z-score) [5]: 2.45 | filipin (z-score) [6]: 1.95

CN1CCC(OC(c2ccccc2)c2ccccc2)CC1 [Diphenylpyraline hydrochloride]
LBPA endosome anti-LBPA integrated intensity (z-score) [1]: 0.268 | LBPA endosome anti-LBPA integrated intensity (z-score) [2]: 1.06 | whole-cell filipin (z-score) [3]: 0.89 | whole-cell filipin (z-score) [4]: 0.448 | filipin (z-score) [5]: 0.505 | filipin (z-score) [6]: 0.456

NC[C@@H]1O[C@@H](O[C@H]2[C@H](O)[C@@H](O[C@H]3O[C@H](CO)[C@@H](O)[C@H](N)[C@H]3O)[C@H](N)C[C@@H]2N)[C@@H](O)[C@H](O)[C@H]1O [Kanamycin A sulfate]
LBPA endosome anti-LBPA integrated intensity (z-score) [1]: -0.635 | LBPA endosome anti-LBPA integrated intensity (z-score) [2]: -0.981 | whole-cell filipin (z-score) [3]: -0.97 | whole-cell filipin (z-score) [4]: -0.361 | filipin (z-score) [5]: -0.515 | filipin (z-score) [6]: -0.597

Cc1ccc(S(=O)(=O)NC(=O)NN2CCCCCC2)cc1 [Tolazamide]
LBPA endosome anti-LBPA integrated intensity (z-score) [1]: -0.639 | LBPA endosome anti-LBPA integrated intensity (z-score) [2]: -1.11 | whole-cell filipin (z-score) [3]: -0.852 | whole-cell filipin (z-score) [4]: -0.547 | filipin (z-score) [5]: -0.571 | filipin (z-score) [6]: -0.672

CC(COc1ccccc1)NC(C)C(O)c1ccc(O)cc1 (centres undefined) [Isoxsuprine hydrochloride]
LBPA endosome anti-LBPA integrated intensity (z-score) [1]: -0.187 | LBPA endosome anti-LBPA integrated intensity (z-score) [2]: 0.869 | whole-cell filipin (z-score) [3]: -0.214 | whole-cell filipin (z-score) [4]: -0.465 | filipin (z-score) [5]: -0.444 | filipin (z-score) [6]: -0.378

OC(Cn1cncn1)(Cn1cncn1)c1ccc(F)cc1F [Fluconazole]
LBPA endosome anti-LBPA integrated intensity (z-score) [1]: -0.239 | LBPA endosome anti-LBPA integrated intensity (z-score) [2]: 0.69 | whole-cell filipin (z-score) [3]: -0.0365 | whole-cell filipin (z-score) [4]: 0.704 | filipin (z-score) [5]: -0.366 | filipin (z-score) [6]: -0.348

CNCCC=C1c2ccccc2CCc2ccccc21 [Nortriptyline hydrochloride]
LBPA endosome anti-LBPA integrated intensity (z-score) [1]: 3.79 | LBPA endosome anti-LBPA integrated intensity (z-score) [2]: 1.4 | whole-cell filipin (z-score) [3]: 1.95 | whole-cell filipin (z-score) [4]: 1.82 | filipin (z-score) [5]: 3.53 | filipin (z-score) [6]: 3.69

NCCc1cc[nH]n1 [Betazole hydrochloride]
LBPA endosome anti-LBPA integrated intensity (z-score) [1]: -0.528 | LBPA endosome anti-LBPA integrated intensity (z-score) [2]: 0.0261 | whole-cell filipin (z-score) [3]: -0.472 | whole-cell filipin (z-score) [4]: -0.657 | filipin (z-score) [5]: -0.476 | filipin (z-score) [6]: -0.51

CC(=O)OCC(=O)[C@@]12OC(C)(C)O[C@@H]1C[C@H]1[C@@H]3C[C@H](F)C4=CC(=O)C=C[C@]4(C)[C@@]3(F)[C@@H](O)C[C@@]12C [Fluocinonide]
LBPA endosome anti-LBPA integrated intensity (z-score) [1]: -0.115 | LBPA endosome anti-LBPA integrated intensity (z-score) [2]: -0.842 | whole-cell filipin (z-score) [3]: -0.144 | whole-cell filipin (z-score) [4]: -0.284 | filipin (z-score) [5]: -0.311 | filipin (z-score) [6]: -0.49

CCn1cc(C(=O)O)c(=O)c2cnc(N3CCNCC3)nc21 [Pipemidic acid]
LBPA endosome anti-LBPA integrated intensity (z-score) [1]: -0.522 | LBPA endosome anti-LBPA integrated intensity (z-score) [2]: 0.188 | whole-cell filipin (z-score) [3]: -0.242 | whole-cell filipin (z-score) [4]: 0.338 | filipin (z-score) [5]: -0.361 | filipin (z-score) [6]: -0.281

CCc1nc(N)nc(N)c1-c1ccc(Cl)cc1 [Pyrimethamine]
LBPA endosome anti-LBPA integrated intensity (z-score) [1]: 0.585 | LBPA endosome anti-LBPA integrated intensity (z-score) [2]: 0.917 | whole-cell filipin (z-score) [3]: 0.585 | whole-cell filipin (z-score) [4]: -0.093 | filipin (z-score) [5]: -0.133 | filipin (z-score) [6]: -0.422

Cc1ncc([N+](=O)[O-])n1CC(O)CCl (centres undefined) [Ornidazole]
LBPA endosome anti-LBPA integrated intensity (z-score) [1]: -0.468 | LBPA endosome anti-LBPA integrated intensity (z-score) [2]: -0.445 | whole-cell filipin (z-score) [3]: -0.79 | whole-cell filipin (z-score) [4]: -0.699 | filipin (z-score) [5]: -0.356 | filipin (z-score) [6]: -0.454

Nc1nc(=O)[nH]cc1F [Flucytosine]
LBPA endosome anti-LBPA integrated intensity (z-score) [1]: -0.468 | LBPA endosome anti-LBPA integrated intensity (z-score) [2]: -0.721 | whole-cell filipin (z-score) [3]: -0.313 | whole-cell filipin (z-score) [4]: -0.0984 | filipin (z-score) [5]: -0.463 | filipin (z-score) [6]: -0.623

CC1(C)O[C@@H]2C[C@H]3[C@@H]4C[C@H](F)C5=CC(=O)C=C[C@]5(C)[C@@]4(F)[C@@H](O)C[C@]3(C)[C@]2(C(=O)CO)O1 [Fluocinolone acetonide]
LBPA endosome anti-LBPA integrated intensity (z-score) [1]: -0.172 | LBPA endosome anti-LBPA integrated intensity (z-score) [2]: -0.371 | whole-cell filipin (z-score) [3]: 0.258 | whole-cell filipin (z-score) [4]: 0.13 | filipin (z-score) [5]: -0.163 | filipin (z-score) [6]: -0.367

Cc1cc2c(s1)Nc1ccccc1N=C2N1CCN(C)CC1 [Olanzapine]
LBPA endosome anti-LBPA integrated intensity (z-score) [1]: 0.0572 | LBPA endosome anti-LBPA integrated intensity (z-score) [2]: 1.62 | whole-cell filipin (z-score) [3]: 0.197 | whole-cell filipin (z-score) [4]: 0.311 | filipin (z-score) [5]: 0.151 | filipin (z-score) [6]: 0.615

CN1[C@@H]2CC[C@H]1C[C@@H](OC(c1ccccc1)c1ccccc1)C2 [Benztropine mesylate]
LBPA endosome anti-LBPA integrated intensity (z-score) [1]: 2.51 | LBPA endosome anti-LBPA integrated intensity (z-score) [2]: 2.77 | whole-cell filipin (z-score) [3]: 3.07 | whole-cell filipin (z-score) [4]: 3.74 | filipin (z-score) [5]: 2.51 | filipin (z-score) [6]: 2.8
